About 83,000 compounds went through this panel and 20% of them were active in at least one assay; those are over-represented in the sample as a whole.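 Activity criterion: percent growth below 10, measured after cells in 96-well plates were exposed to a single compound concentration for 48 hours.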 Values without a mark were called inactive. Active and inactive are the calls of the source.
Legend:
Experiment in all cases: NCI-60 one-dose screen, 48 h (100 = growth as untreated, 0 = no growth, -100 = all killed)
Conditions in all cases: 10 µM unless noted
DU-145 prostate = tested on: DU-145 prostate
K-562 leukemia = tested on: K-562 leukemia
MALME-3M melanoma = tested on: MALME-3M melanoma
MDA-MB-231 breast = tested on: MDA-MB-231 breast
RXF 393 renal = tested on: RXF 393 renal
SF-268 CNS = tested on: SF-268 CNS
SF-295 CNS = tested on: SF-295 CNS
SF-539 CNS = tested on: SF-539 CNS
UACC-257 melanoma = tested on: UACC-257 melanoma
M14 melanoma = tested on: M14 melanoma

Row | Structure (SMILES) | growth (DU-145 prostate) | growth (K-562 leukemia) | growth (MALME-3M melanoma) | growth (MDA-MB-231 breast) | growth (RXF 393 renal) | growth (SF-268 CNS) | growth (SF-295 CNS) | growth (SF-539 CNS) | growth (UACC-257 melanoma) | growth (M14 melanoma)
1 | COc1cc(C2=NN(C=O)C(c3cccc(Nc4ccnc5cc(Cl)ccc45)c3)C2)cc(OC)c1OC (centres undefined) | 80.2% | 46.5% | 89.3% | 76.5% | 72.2% | 74.2% | 66.8% | 91.7% | 73.2% | 64.1%
2 | Cc1ccc(C2=NNC(c3sc(Cl)nc3Cl)C2)cc1 (centres undefined) | 95.6% | 11.7% | 77.6% | 92.1% | 108% | 98.3% | 101% | 118% | 90.6% | 86.5%
3 | O=C1C=CC(=O)N1c1ccccc1N1C(=O)C=CC1=O | 110% | 50.2% | 144% | 92.6% | 111% | 97.7% | 125% | 100% | 115% | 110%
4 | CC(=O)N1N=C(c2ccc3c(c2)OCO3)CC1c1c(C)nn(-c2ccccc2)c1N(C)Cc1ccccc1 (centres undefined) | 94.6% | 56.5% | 84.8% | 81% | 79.2% | 74.4% | 68.9% | 94.5% | 56.7% | 77.2%
5 | NC(=N\N=C/Cc1ccccc1)/C(N)=N\N=C\Cc1ccccc1 | 101% | 103% | 144% | 97.7% | 121% | 94% | 108% | 93% | 101% | 105%
6 | CCOC(=O)C1=CCC(n2cc(C)c(=O)[nH]c2=O)O1 (centres undefined) | 119% | 99.4% | 120% | 97.3% | -5.82% (active) | 117% | 116% | 101% | 96.3% | 106%
7 | COc1ccc(C2=NN(C(C)=O)C(c3c(C)nn(-c4ccccc4)c3N3CCOCC3)C2)cc1 (centres undefined) | 107% | 99% | 106% | 98.1% | 98.7% | 95% | 93.9% | 93.7% | 86.3% | 94.8%
8 | O=C(/C=C/c1cccc(O)c1)c1cccc(-n2cc(-c3ccccc3)[nH]c2=O)c1 | -16.9% (active) | 1.71% (active) | 0.0704% (active) | -5.57% (active) | -62.4% (active) | 7.61% (active) | 64.8% | -27.4% (active) | 95.6% | 64.5%
9 | O=C(CNc1ccc2c(c1)C(=O)c1ccccc1C2=O)Nc1ccc2c(c1)C(=O)c1ccccc1C2=O | -100% (active) | -30.2% (active) | -81.2% (active) | -27.7% (active) | -89.4% (active) | -94.6% (active) | -89.4% (active) | -69.3% (active) | -90.3% (active) | -79.3% (active)
10 | CCOC(=O)/C(=C/CC/C(C)=C/CC/C(C)=C/CCc1ccoc1)CC(=O)N1CCCCC1 | 62.8% | 18.1% | 15.2% | -21.9% (active) | 77.8% | 66.4% | 33% | 76.3% | 12.7% | 31.4%
11 | O=[N+]([O-])c1ccc2[nH]cc(-c3c4ccccc4cc4[nH]c5ccc([N+](=O)[O-])cc5c34)c2c1 | 36.6% | 9.96% (active) | 26.5% | 45.6% | -2.62% (active) | 33.9% | 22.5% | 44% |  | -3.7% (active)
12 | Cc1sc2nc(N3CCCCC3)[nH]c(=O)c2c1C | 111% | 91.2% | 100% | 99.4% | 101% | 98% | 97% | 97.9% | 89.1% | 98.8%
13 | CC(=O)N1N=C(c2ccc(Nc3ccnc4cc(Cl)ccc34)cc2)CC1c1ccc(Cl)cc1 (centres undefined) | 67.3% | 19.1% | 26.8% | 72.7% | 42.3% | 53.3% | 15.4% | 86.4% | 61.7% | 47.6%
